# An excerpt weighted towards active compounds, which were near 2.5% of everything screened.
# Cruzain inh Det = qHTS Assay for Promiscuous and Specific Inhibitors of Cruzain (with detergent); hit rate 0.43% among 200,000; purified cruzain, Z-FR-AMC fluorescence, 0.01% Triton; Potency, µM, most hits filed as inhibitors; Cruzipain (Trypanosoma cruzi), P25779; further: nearly all actives have a fitted effect of over 40% in size
# Target sequence (P25779 123-467 limits assumed): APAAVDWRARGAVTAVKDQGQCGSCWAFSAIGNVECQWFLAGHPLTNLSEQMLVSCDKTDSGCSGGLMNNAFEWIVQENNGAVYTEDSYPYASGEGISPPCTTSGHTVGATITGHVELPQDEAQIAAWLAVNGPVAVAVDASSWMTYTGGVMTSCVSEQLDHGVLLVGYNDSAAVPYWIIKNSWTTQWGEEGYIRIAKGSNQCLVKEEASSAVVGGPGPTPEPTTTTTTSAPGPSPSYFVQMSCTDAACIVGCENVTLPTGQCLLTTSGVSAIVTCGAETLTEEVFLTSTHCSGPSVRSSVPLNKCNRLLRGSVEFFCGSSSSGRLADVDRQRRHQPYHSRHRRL
#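 Compounds were screened in titration against cruzain (1.5 nM) with 0.01% Triton X-100 to counter colloidal aggregation. Activity was the AMC fluorescence increase over 60 s after adding 2 uM Z-FR-AMC at pH 5.5.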
# Cruzain inh noDet = qHTS Assay for Promiscuous and Specific Inhibitors of Cruzain (without detergent) | hit rate 2.3% among 200,000 | Cruzipain (Trypanosoma cruzi), P25779 | Potency, µM, hits mostly inhibitors | purified cruzain, Z-FR-AMC fluorescence, no detergent; further: nearly all actives have a fitted effect of over 40% in size
#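 Purified cruzain at 1.5 nM, pre-incubated 15 min with compound at room temperature in 100 mM sodium acetate pH 5.5, 5 mM DTT, 0.00005% Triton X-100. Reaction started with 2 uM Z-FR-AMC; AMC fluorescence increase over 60 s gives rate.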
# Hits are given with their value; - = inactive; ? = inconclusive. The call rests on the fitted dose curve; in most records, active means well fitted curve in the direction sought with a large enough effect; inconclusive means small, poorly fitted or top-dose-only effect, or another doubt; inactive means no such curve, though single readings can be large; an effect the other way counts as inactive or inconclusive.
SMILES,Cruzain inh Det,Cruzain inh noDet
Cc1ccc(C)c(NC(=S)NC(NC(=O)N(C)C)C(Cl)(Cl)Cl)c1 (configuration not stated),-,-
CCCn1c(SCc2nc(-c3ccc(OC)c(OC)c3)no2)nnc1-c1ccccc1,-,-
Cc1noc(C(=O)Nc2ccc3c(c2)OCO3)c1Cl,-,-
COc1ccc(-n2c(SCC(=O)Nc3ccc([N+](=O)[O-])cc3OC)nc3ccccc32)cc1,-,7.94µM
C#CCOC(=O)[C@H](N)CC(N)=O,-,-
CCCCCCCC(=O)OCCOC(=O)CCCCCCC,-,-
COc1ccccc1Nc1nc(-c2sc(NC(=O)c3ccc([N+](=O)[O-])cc3)nc2C)cs1,-,4µM
O=C(NC(Cc1c[nH]c2ccccc12)C(=O)O)c1ccccc1 (configuration not stated),-,-
COc1ccc(C)cc1S(=O)(=O)Nc1ccc(F)cc1,-,-
Cc1ccc2c(CN3CCN(S(=O)(=O)/C=C/c4ccccc4)CC3)cc(=O)oc2c1,-,25.1µM
NC(=O)CC[C@H](NC(=O)c1ccc(F)cc1)C(=O)OCC(=O)Nc1c(F)c(F)c(F)c(F)c1F,28µM,13µM
COc1ccc(CNC(=O)COC(=O)c2cc(-c3ccc(Cl)s3)nc3ccccc23)cc1,-,-
CC(=O)Nc1c(C)nn(-c2ccccc2)c1N1CCC(C(=O)NCc2ccccc2Cl)CC1,28µM,-
Cc1ccccc1C(=O)Nc1cccc(C(=O)OCc2cc(=O)n3nc(C4CC4)sc3n2)c1,-,-
O=C(COc1ccc(Br)cc1)Nc1ccc(-c2nnc(-c3ccco3)o2)cc1,-,10µM
Cc1ccc(Oc2nc3ccccn3c(=O)c2/C=C(\C#N)c2nc3ccccc3s2)c(C)c1,-,-
COc1ccccc1CNC(=O)c1cnn(-c2ccc(F)cc2F)c1C1CCN(C(=O)OC(C)(C)C)CC1,-,?
O=P1(O)Oc2c(c(-c3ccccc3)cc3ccccc23)-c2c(-c3ccccc3)cc3ccccc3c2O1,-,?
CCCCOc1cccc(C(=O)N(Cc2ccc(Cl)cc2)C2CCS(=O)(=O)C2)c1 (configuration not stated),-,?
COc1cccc(Cn2c(=O)c(-c3cccc(C#N)c3)nc3cnc(N4CCOCC4)nc32)c1,-,-
Cc1cc(C)cc(Nc2nc3c(S(=O)(=O)c4ccccc4)nnn3c3ccccc23)c1,-,?
Oc1c(/C=N/Nc2cccc3cccnc23)ccc2ccccc12,-,31.6µM
CCSc1nc2c(c(=O)[nH]1)C(c1cccnc1)C(C(=O)OC)=C(C)N2 (configuration not stated),-,-
Fc1ccccc1/C=N/NC(=S)Nc1ccc(Cl)cc1Cl,-,10µM
CC1=C(C(=O)Nc2ccccc2)C(c2ccccc2C)n2ncc(C(=O)Nc3ccccc3)c2N1 (configuration not stated),-,-
SMILES,Cruzain inh Det,Cruzain inh noDet
COc1ccc(/C=N/OC/C(O)=C(\C#N)c2nc3ccccc3[nH]2)cc1,-,-
CCN(CC)C(=O)c1sc2c(c1C)c(=O)n(-c1ccccc1)c(=O)n2Cc1c(C)cc(C)cc1C,-,-
Cc1ccc(C)c(N2CCN(C(=O)Cn3nc(Cc4cccnc4)c4ccccc4c3=O)CC2)c1,-,-
N#Cc1c(NC(=O)CSc2ncnc3sccc23)oc(-c2ccco2)c1-c1ccco1,-,25.1µM
Cc1cc(OCCCSc2nc(-c3ccc(C(C)(C)C)cc3)nc3cc(=O)[nH]n23)ccc1Cl,-,?
Cc1sc2nc(CN3CCCC3)nc(N3CCN(S(=O)(=O)c4cccs4)CC3)c2c1C,-,15.8µM
Cc1cc(C)c2oc(-c3ccc(C)c(NC(=S)NC(=O)c4cccs4)c3)nc2c1,-,7.94µM
c1ccc(-n2nnnc2-n2cnc3ccccc32)cc1,-,-
O=C(Nc1ccc(Cl)cc1)C1CCC(CNS(=O)(=O)c2ccc(Br)s2)CC1 (configuration not stated),-,25µM
COC(=O)[C@H](CCCN=C(N)N)NC(=O)CCCc1c(-c2ccccc2)[nH]c2c(F)cc(F)cc12,-,-
Cc1ccc(CN(C(=O)COc2ccc(Cl)c(C)c2)C2CCS(=O)(=O)C2)o1 (configuration not stated),-,?
N#Cc1ccccc1Cn1c(SCC(=O)NCc2ccccc2)nc2ccccc21,-,-
COc1ccc2c(c1)C(=O)[C@H](OC(=O)NCc1ccco1)[C@@H](c1ccc(OC)c(Br)c1)O2,-,-
CC(=O)CSc1nc(N)c(C#N)c(-c2cccs2)c1C#N,-,-
N[C@@H](Cc1ncccn1)C(=O)O,-,-
COc1ccc(-c2nn(-c3ccccc3)cc2/C=N/n2cnnc2)cc1OC,-,?
CC(C)COc1ccc(-c2nn(-c3ccccc3)cc2C(=O)Nc2nccs2)cc1,-,10µM
COc1ccc(COc2cc(-c3cccc(OC)c3)nc3ccc(NC(=O)c4ccc(N(C)C)cc4)cc23)cc1,-,6.3µM
Clc1cccc(-n2ncc3c(NCCCn4ccnc4)ncnc32)c1,-,-
O=C(Nc1ccc(S(=O)(=O)N2CCCCC2c2cccnc2)cc1)c1ccc(Br)cc1 (configuration not stated),-,-
Cc1ccc(Cl)cc1N1CCN(C(=O)c2ccc3c(c2)N(Cc2ccccc2F)C(=O)c2ccccc2S3=O)CC1 (configuration not stated),-,?
O=C(NCc1ccc(Cl)cc1)C1CCN(S(=O)(=O)c2ccc3c(c2)CCCN3C(=O)C2CCC2)CC1,-,-
COc1cccc(OC)c1C(=O)NC(=S)Nc1ccc2c(c1)Cc1ccccc1-2,-,16µM

# Bioassay records from PubChem BioAssay.
